For some assays here: Potency and affinity values are given separately. The source made the active and inactive calls. Unless noted, how the calls were made is not given here.
Assays:
[1] = antimalarial activity against Dd2 strain (AID 2302;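 active means growth inhibition above 50% at the single 2 µM test dose, taken to imply half-maximal potency below 2 µM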;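 further: 0% = DMSO untreated growth and 100% = chloroquine plus artemisinin killed control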); conditions: P. falciparum Dd2 in RBCs, LDH growth readout, 72 h; at 2 µM; hits give high values
[2] = HepG2 cytotoxicity, primary screen, cytotoxicity control for P. falciparum antimalarial project, cell-based, ATP luminescence (AID 2303;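 active means inhibition above 50%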;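 further: 0% = DMSO wells and 100% = digitonin-killed cells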); conditions: HepG2 viability, 24-48 h, at 10 µM, hits give high values
[3] = target: L-lactate dehydrogenase (Plasmodium falciparum (isolate CDC / Honduras)) (UniProt Q27743); assay: PfLDH activity inhibition – cell lysate, 3D7 strain, counter-screen for P. falciparum growth inhibition project (AID 2304);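 further: 0% = vehicle and 100% = reference inhibitor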; conditions: P. falciparum 3D7 crude extract, LDH APAD/NBT absorbance; at 2 µM; hits give high values
[4] = inhibition of 3D7 malaria parasite growth – strain 3D7 (AID 2306);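 further: 0% = DMSO wells and 100% = chloroquine plus artemisinin control wells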; conditions: P. falciparum 3D7 erythrocytic growth, LDH absorbance, 72 h; at 2 µM; hits give high values
[5] = target: Calcium-dependent protein kinase 1 (Plasmodium falciparum (isolate 3D7)) (UniProt P62344); assay: PfCDPK1 kinase inhibitors, biochemical, TCAMS library (AID 1159585; cut-off not given, nearly all actives have IC50 up to about 0.98 µM;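 further: inhibitors leave more ATP so luminescence rises with inhibition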); conditions: recombinant PfCDPK1, Kinase-Glo ATP depletion luminescence
[6] = target: Plasmodium falciparum protein kinase 6 (PK6, PF3D7_1337100) (UniProt Q8IDW1); assay: PfPK6 kinase inhibitors, biochemical, TCAMS library (AID 1159586); conditions: recombinant PfPK6, Kinase-Glo ATP depletion luminescence
[7] = target: Protein kinase 7 (PK7), Plasmodium falciparum 3D7 (PF3D7_0213400) (UniProt Q7YTF7); assay: inhibition of Plasmodium PK7 catalytic activity – biochemical, TCAMS antimalarial set, Kinase-Glo luminescence (AID 1159587); conditions: recombinant PfPK7, Kinase-Glo ATP depletion luminescence
[8] = target: Calcium-dependent protein kinase 4 (Plasmodium falciparum (isolate 3D7)) (UniProt Q8IBS5); assay: PfCDPK4 kinase inhibitors, biochemical, TCAMS library (AID 1159588; cut-off not given, nearly all actives have IC50 up to about 0.91 µM); conditions: recombinant PfCDPK4, Kinase-Glo ATP depletion luminescence
Calcium-dependent protein kinase 4 (Plasmodium falciparum (isolate 3D7)), sequence (Q8IBS5 whole entry, looked up): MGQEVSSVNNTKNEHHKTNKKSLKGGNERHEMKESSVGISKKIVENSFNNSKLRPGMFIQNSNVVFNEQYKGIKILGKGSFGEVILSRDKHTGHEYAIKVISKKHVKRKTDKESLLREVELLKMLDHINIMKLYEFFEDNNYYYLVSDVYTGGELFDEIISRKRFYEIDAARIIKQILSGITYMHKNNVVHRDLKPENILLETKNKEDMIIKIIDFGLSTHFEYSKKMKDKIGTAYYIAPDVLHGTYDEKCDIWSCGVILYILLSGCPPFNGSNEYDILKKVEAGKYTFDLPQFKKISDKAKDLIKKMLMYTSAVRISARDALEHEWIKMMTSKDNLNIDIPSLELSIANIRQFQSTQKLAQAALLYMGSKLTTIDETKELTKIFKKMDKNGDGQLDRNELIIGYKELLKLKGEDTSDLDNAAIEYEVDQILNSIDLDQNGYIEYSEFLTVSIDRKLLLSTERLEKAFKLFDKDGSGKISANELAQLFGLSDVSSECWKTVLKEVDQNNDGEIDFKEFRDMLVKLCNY

Plasmodium falciparum protein kinase 6 (PK6, PF3D7_1337100), sequence (Q8IDW1 1-305): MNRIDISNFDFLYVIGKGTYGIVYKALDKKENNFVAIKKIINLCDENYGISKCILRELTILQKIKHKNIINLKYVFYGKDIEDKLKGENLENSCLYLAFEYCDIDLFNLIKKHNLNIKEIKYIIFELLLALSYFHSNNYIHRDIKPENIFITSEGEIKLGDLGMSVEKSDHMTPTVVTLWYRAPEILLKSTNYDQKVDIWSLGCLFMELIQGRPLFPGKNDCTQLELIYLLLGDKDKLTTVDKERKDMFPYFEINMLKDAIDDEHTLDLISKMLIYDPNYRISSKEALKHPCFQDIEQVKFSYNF
L-lactate dehydrogenase (Plasmodium falciparum (isolate CDC / Honduras)), sequence (Q27743 whole entry, looked up): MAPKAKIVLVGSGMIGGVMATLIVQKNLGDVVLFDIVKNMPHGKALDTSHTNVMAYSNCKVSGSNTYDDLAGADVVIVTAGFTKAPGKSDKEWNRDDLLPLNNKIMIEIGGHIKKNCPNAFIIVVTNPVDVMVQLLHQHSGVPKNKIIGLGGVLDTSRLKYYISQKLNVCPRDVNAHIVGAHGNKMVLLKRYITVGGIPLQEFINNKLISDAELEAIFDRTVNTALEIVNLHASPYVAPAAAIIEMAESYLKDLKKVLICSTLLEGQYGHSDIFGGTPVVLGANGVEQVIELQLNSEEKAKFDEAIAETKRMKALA
Calcium-dependent protein kinase 1 (Plasmodium falciparum (isolate 3D7)), sequence (P62344 whole entry, looked up): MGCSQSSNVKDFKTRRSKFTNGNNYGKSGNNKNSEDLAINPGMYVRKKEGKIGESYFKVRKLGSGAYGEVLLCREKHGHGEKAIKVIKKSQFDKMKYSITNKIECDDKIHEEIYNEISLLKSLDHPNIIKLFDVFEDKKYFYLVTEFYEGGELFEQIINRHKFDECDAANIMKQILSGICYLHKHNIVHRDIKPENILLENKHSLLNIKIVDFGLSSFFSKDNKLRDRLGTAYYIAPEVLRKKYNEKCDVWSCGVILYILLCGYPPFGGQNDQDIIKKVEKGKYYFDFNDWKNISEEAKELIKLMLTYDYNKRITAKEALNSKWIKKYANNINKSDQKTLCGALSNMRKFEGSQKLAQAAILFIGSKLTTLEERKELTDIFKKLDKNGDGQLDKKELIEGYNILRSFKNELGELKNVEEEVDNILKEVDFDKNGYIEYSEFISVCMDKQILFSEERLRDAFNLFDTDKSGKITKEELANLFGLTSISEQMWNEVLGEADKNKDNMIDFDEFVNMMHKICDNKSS
Protein kinase 7 (PK7), Plasmodium falciparum 3D7 (PF3D7_0213400), sequence (Q7YTF7 1-343): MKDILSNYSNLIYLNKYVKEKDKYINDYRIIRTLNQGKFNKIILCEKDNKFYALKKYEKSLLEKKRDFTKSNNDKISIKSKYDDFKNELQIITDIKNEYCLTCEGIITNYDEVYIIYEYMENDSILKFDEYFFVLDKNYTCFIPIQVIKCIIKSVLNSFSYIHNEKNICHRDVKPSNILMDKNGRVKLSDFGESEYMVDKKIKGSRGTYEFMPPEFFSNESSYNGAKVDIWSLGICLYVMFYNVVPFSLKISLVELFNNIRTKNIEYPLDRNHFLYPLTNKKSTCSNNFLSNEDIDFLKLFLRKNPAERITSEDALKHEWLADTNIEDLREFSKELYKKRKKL

COc1ccc(C=Cc2cc(N)c3ccccc3n2)cc1Br
active: growth inhibition [1] 88% | inhibition [2] 55% | growth inhibition [4] 101%
inactive: inhibition [3] 2% | outcome [5] | outcome [6] | outcome [7] | outcome [8]

CCCCCCN1CCC(NCc2ccc(CN(C)C)cc2)CC1
active: growth inhibition [4] 92%
inactive: growth inhibition [1] 26% | inhibition [2] 18% | inhibition [3] 1% | outcome [5] | outcome [6] | outcome [7] | outcome [8]

O=[N+]([O-])c1cccc(C(Nc2ccccn2)c2ccc3cccnc3c2O)c1 (stereo unspecified)
inactive: growth inhibition [1] 29% | inhibition [3] 0% | outcome [5] | outcome [6] | outcome [7] | outcome [8]
active: inhibition [2] 53% | growth inhibition [4] 86%

O=C(Nc1ccc2ccccc2c1)N1CCC(NCc2cccc([N+](=O)[O-])c2)CC1
active: growth inhibition [4] 98%
inactive: growth inhibition [1] -3% | inhibition [2] -1% | inhibition [3] 2% | outcome [5] | outcome [6] | outcome [7] | outcome [8]

CCN(CC)CCCN(CCCN(CC)CC)c1cc(C)nc(Nc2ccc(Cl)cc2)n1
active: growth inhibition [4] 101%
inactive: growth inhibition [1] 7% | inhibition [2] 11% | inhibition [3] 2% | outcome [5] | outcome [6] | outcome [7] | outcome [8]

CS(=O)(=O)c1cccc(-c2ccc3oc(C(N)=O)c(NC(=O)c4cccs4)c3c2)c1
active: growth inhibition [1] 77% | growth inhibition [4] 86%
inactive: inhibition [2] 11% | inhibition [3] -8% | outcome [5] | outcome [6] | outcome [7] | outcome [8]

CC(Cc1ccc(NC(=O)c2ccc(CC(C)NCc3ccc(Cl)cc3)cc2)cc1)NCCc1cccc(Cl)c1 (stereo unspecified)
inactive: inhibition [3] -5% | outcome [5] | outcome [6] | outcome [7] | outcome [8]
active: growth inhibition [1] 75% | inhibition [2] 95% | growth inhibition [4] 101%

N#Cc1ccc(-c2ccc(C(=O)NCCCCN3CCC(c4ccc5c(c4OCc4ccccn4)CCCC5)CC3)cc2)cc1
inactive: growth inhibition [1] 39% | inhibition [2] 37% | inhibition [3] 6% | outcome [5] | outcome [6] | outcome [7] | outcome [8]
active: growth inhibition [4] 96%

CCCCCCn1c(Sc2ccc(C#N)c([N+](=O)[O-])c2)nnc1-c1cccs1
active: growth inhibition [1] 60% | growth inhibition [4] 97%
inactive: inhibition [2] 26% | inhibition [3] -4% | outcome [5] | outcome [6] | outcome [7] | outcome [8]

NCc1cccc(-c2cccc(CNC3CCN(Cc4ccccc4)CC3)c2)c1
inactive: growth inhibition [1] 45% | inhibition [2] 9% | inhibition [3] 2% | outcome [5] | outcome [6] | outcome [7] | outcome [8]
active: growth inhibition [4] 100%

COc1cccc2[nH]c(NCCCNCc3cc(Br)cc(Br)c3)nc12
inactive: growth inhibition [1] 2% | inhibition [2] 5% | inhibition [3] -8% | outcome [5] | outcome [6] | outcome [7] | outcome [8]
active: growth inhibition [4] 88%

C=CCn1c(C)cc(C(=O)COc2ccc(S(=O)(=O)N3CCOCC3)cc2[N+](=O)[O-])c1C
active: growth inhibition [4] 94%
inactive: growth inhibition [1] 5% | inhibition [2] 0% | inhibition [3] 3% | outcome [5] | outcome [6] | outcome [7] | outcome [8]

O=C(Cc1cnc[nH]1)Nc1ccc(-c2ccc(-c3nc4ccc(C(F)(F)F)cc4[nH]3)s2)cc1
active: growth inhibition [1] 99% | growth inhibition [4] 101%
inactive: inhibition [2] 48% | inhibition [3] 0% | outcome [5] | outcome [6] | outcome [7] | outcome [8]

FC(F)(F)c1cc(Nc2ncnc3ccc(Br)cc23)ccc1OCc1ccccc1
active: growth inhibition [4] 87%
inactive: growth inhibition [1] 9% | inhibition [2] 12% | inhibition [3] 6% | outcome [5] | outcome [6] | outcome [7] | outcome [8]

CCc1nc2ccc(C(=O)OC)nc2n1Cc1ccc2oc(-c3ccccc3N)c(Br)c2c1
inactive: inhibition [2] 8% | inhibition [3] -2% | outcome [5] | outcome [6] | outcome [7] | outcome [8]
active: growth inhibition [1] 75% | growth inhibition [4] 93%

O=C(Nc1ccc(-c2cncc(NCCCN3CCCC3)c2)cc1)c1ccccc1
active: growth inhibition [4] 94%
inactive: growth inhibition [1] 49% | inhibition [2] -1% | inhibition [3] -2% | outcome [5] | outcome [6] | outcome [7] | outcome [8]

CCc1nc(N)nc(N)c1-c1ccc(C(C)C)cc1
active: growth inhibition [4] 92%
inactive: growth inhibition [1] -4% | inhibition [2] 3% | inhibition [3] 1% | outcome [5] | outcome [6] | outcome [7] | outcome [8]

COC(=O)c1ccc(NC(=O)c2ccc(CCN3CCC(c4nc(COCC(F)(F)F)c(-c5ccc(F)cc5)o4)CC3)cc2)cc1
inactive: growth inhibition [1] 37% | inhibition [2] 22% | inhibition [3] -5% | outcome [5] | outcome [6] | outcome [7] | outcome [8]
active: growth inhibition [4] 89%

O=C(NCC1CC1)C1CCN(C(c2ccccc2)c2cc(F)cc(F)c2)CC1 (stereo unspecified)
active: growth inhibition [1] 95% | growth inhibition [4] 99%
inactive: inhibition [2] -3% | inhibition [3] 9% | outcome [5] | outcome [6] | outcome [7] | outcome [8]

O=C(Nc1ccc(Cl)cc1F)NC1CCN(CCCCCNC(=O)[C@@H]2C[C@H]2c2ccc(Cl)c(Cl)c2)CC1
inactive: growth inhibition [1] 27% | inhibition [2] 46% | inhibition [3] -5% | outcome [5] | outcome [6] | outcome [7] | outcome [8]
active: growth inhibition [4] 101%

COc1cccc(CN2CCCC(COC(c3ccc(F)cc3)c3ccc(F)cc3)C2)c1O (stereo unspecified)
inactive: inhibition [2] 24% | inhibition [3] 4% | outcome [5] | outcome [6] | outcome [7] | outcome [8]
active: growth inhibition [1] 100% | growth inhibition [4] 98%

CC(C)(C)c1ccc(S(=O)(=O)Nc2cc(Cl)ccc2Cn2ccc(N3CCNCC3)nc2=O)cc1
active: growth inhibition [1] 74% | growth inhibition [4] 95%
inactive: inhibition [2] -9% | inhibition [3] 2% | outcome [5] | outcome [6] | outcome [7] | outcome [8]

COc1cccc(CCNc2nc(NCc3ccccc3)c3cc(OC)c(OC)cc3n2)c1
active: growth inhibition [1] 99% | growth inhibition [4] 100%
inactive: inhibition [2] 20% | inhibition [3] -6% | outcome [5] | outcome [6] | outcome [7] | outcome [8]

CCCc1ccc(Nc2nc(C)cc(N(CC)CCCN3CCCCC3)n2)cc1
inactive: inhibition [2] 48% | inhibition [3] 5% | outcome [5] | outcome [6] | outcome [7] | outcome [8]
active: growth inhibition [1] 95% | growth inhibition [4] 101%

O=C(Nc1cccc(CN2CCN(Cc3ccc(O)cc3)CC2)c1)c1cccc(C(F)(F)F)c1
inactive: growth inhibition [1] 15% | inhibition [2] 21% | inhibition [3] 2% | outcome [5] | outcome [6] | outcome [7] | outcome [8]
active: growth inhibition [4] 91%

Cc1cnc(C(=O)Nc2cccc(-c3csc(-c4nc5ccccc5[nH]4)c3)c2)cn1
inactive: inhibition [2] 31% | inhibition [3] -1% | outcome [5] | outcome [6] | outcome [7] | outcome [8]
active: growth inhibition [1] 80% | growth inhibition [4] 98%

CCOC(=O)c1c(CSc2ccccc2)oc2cc(CN(C)C)c(O)c(Cl)c12
inactive: inhibition [2] 12% | inhibition [3] -4% | outcome [5] | outcome [6] | outcome [7] | outcome [8]
active: growth inhibition [1] 70% | growth inhibition [4] 99%

CN1CCN(CCCCNc2c3ccccc3nc3ccccc23)CC1
active: growth inhibition [4] 101%
inactive: growth inhibition [1] -7% | inhibition [2] 37% | inhibition [3] 4% | outcome [5] | outcome [6] | outcome [7] | outcome [8]

CN1CCN(c2nsc3ccc(-c4ccc(OCCN5CCCC5)cc4)cc23)CC1
active: growth inhibition [1] 99% | inhibition [2] 57% | growth inhibition [4] 102%
inactive: inhibition [3] 6% | outcome [5] | outcome [6] | outcome [7] | outcome [8]

CN(c1ncc(-c2cccc(CNCc3ccccc3O)c2)cn1)C1CCCCC1
active: growth inhibition [1] 71% | growth inhibition [4] 95%
inactive: inhibition [2] 12% | inhibition [3] 3% | outcome [5] | outcome [6] | outcome [7] | outcome [8]

O=C(N[C@@H](Cc1cc(F)cc(F)c1)[C@H](O)CNCc1cccc(C(F)(F)F)c1)c1cc(C2CCCC2)cc(N2CCCC2=O)c1
active: growth inhibition [4] 95%
inactive: growth inhibition [1] 45% | inhibition [2] 37% | inhibition [3] -3% | outcome [5] | outcome [6] | outcome [7] | outcome [8]

COc1nc2c(CCN3CC[C@H](NCc4cc(C#N)c5c(c4)OCCO5)[C@H](O)C3)ccnc2cc1F
inactive: growth inhibition [1] 41% | inhibition [2] 18% | inhibition [3] -3% | outcome [5] | outcome [6] | outcome [7] | outcome [8]
active: growth inhibition [4] 95%

O=c1cc(NCCCNCc2ccc(C(F)(F)F)s2)[nH]c2ccccc12
active: growth inhibition [1] 68% | growth inhibition [4] 99%
inactive: inhibition [2] -11% | inhibition [3] 2% | outcome [5] | outcome [6] | outcome [7] | outcome [8]

Cc1cccc2[nH]c(-c3ccc(-c4ccc(CN5CCCC(N)C5)cc4)cc3)nc12 (stereo unspecified)
active: growth inhibition [1] 101% | growth inhibition [4] 99%
inactive: inhibition [2] 33% | inhibition [3] -3% | outcome [5] | outcome [6] | outcome [7] | outcome [8]

CC(C)=CC1C(C(=O)n2c(N)nc3ccccc32)C1(C)C (stereo unspecified)
active: growth inhibition [4] 99%
inactive: growth inhibition [1] 3% | inhibition [2] 16% | inhibition [3] -6% | outcome [5] | outcome [6] | outcome [7] | outcome [8]

COc1cc(Cc2cnc(N)nc2N)ccc1Oc1ccc(N)cc1
active: growth inhibition [4] 93%
inactive: growth inhibition [1] -1% | inhibition [2] 0% | inhibition [3] 6% | outcome [5] | outcome [6] | outcome [7] | outcome [8]

COc1ccc2sc(CNCCCNc3cc(=O)c4ccccc4[nH]3)c(Cl)c2c1
active: growth inhibition [4] 85%
inactive: growth inhibition [1] 42% | inhibition [2] 1% | inhibition [3] -4% | outcome [5] | outcome [6] | outcome [7] | outcome [8]
